# Measured values taken from PMC8384837, “Expanding the binding specificity for RNA recognition by a PUF domain”.
# Where a chain is given by its changes, count along the chain named.
# Key:
# Test in all cases: yeast three-hybrid, YBZ-1, SC-Leu-His + 0.5 mM 3-AT, 4 days
# Conditions in all cases: tags: N-Gal4 AD-HA kept; label: inside an RPR1-promoter hybrid RNA with tandem MS2 sites; ssRNA
# PUM1 PUF domain R7-SRR = PUM1 PUF domain R7-SRR (Homo sapiens, UniProt Q14671 828-1176, N1080R;E1083R)
# Summary of the method: (§1)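 Pumilio-1 PUF domain libraries, randomized (NNK) at the three base-contacting residues of each repeat, were co-expressed with matching RNA elements from a centromeric plasmid in strain YBZ-1 (LexA–MS2 coat fusion, HIS3 reporter). Transformants were plated on SC-Leu (input) and SC-Leu-His + 0.5 mM 3-AT (selection) for four days, and repeat regions were PCR-amplified and Illumina-sequenced. The interaction score is the log2 change in variant frequency from input to selection, with pseudocount 1 where absent.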
# PUM1 PUF domain R7-ERK = PUM1 PUF domain R7-ERK (Homo sapiens, UniProt Q14671 828-1176, S1079E;N1080R;E1083K)
# Summary of the method: as §1
# PUM1 PUF domain R7-KHS = PUM1 PUF domain R7-KHS (Homo sapiens, UniProt Q14671 828-1176, S1079K;N1080H;E1083S)
# Summary of the method: as §1
# PUM1 PUF domain R1-RCC = PUM1 PUF domain R1-RCC (Homo sapiens, UniProt Q14671 828-1176, S863R;R864C;Q867C)
# Summary of the method: as §1
# PUM1 PUF domain R1-VRR = PUM1 PUF domain R1-VRR (Homo sapiens, UniProt Q14671 828-1176, S863V;Q867R)
# Summary of the method: as §1
# PUM1 PUF domain R8-KFC = PUM1 PUF domain R8-KFC (Homo sapiens, UniProt Q14671 828-1176, N1122K;Y1123F;Q1126C)
# Summary of the method: as §1
# PUM1 PUF domain R4-NNL = PUM1 PUF domain R4-NNL (Homo sapiens, UniProt Q14671 828-1176, H972N;Q975L)
# Summary of the method: as §1
# PUM1 PUF domain R6-CWC = biological target: T1, PUM1 PUF domain R6-CWC (Homo sapiens, UniProt Q14671 828-1176, N1043C;Y1044W;Q1047C)
# T1 sequence: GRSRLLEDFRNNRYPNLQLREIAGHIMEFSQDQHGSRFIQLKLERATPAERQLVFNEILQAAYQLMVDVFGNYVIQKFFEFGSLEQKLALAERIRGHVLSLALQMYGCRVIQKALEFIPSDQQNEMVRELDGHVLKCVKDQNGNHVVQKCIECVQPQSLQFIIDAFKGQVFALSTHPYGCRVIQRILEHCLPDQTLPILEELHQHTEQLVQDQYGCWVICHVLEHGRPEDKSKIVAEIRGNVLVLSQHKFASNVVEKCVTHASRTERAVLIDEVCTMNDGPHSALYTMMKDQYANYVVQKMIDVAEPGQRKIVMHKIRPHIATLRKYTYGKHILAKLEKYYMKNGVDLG
# Summary of the method: as §1
# PUM1 PUF domain R8-CFR = PUM1 PUF domain R8-CFR (Homo sapiens, UniProt Q14671 828-1176, N1122C;Y1123F;Q1126R)
# Summary of the method: as §1
# PUM1 PUF domain R6-CFN = biological target: T2, PUM1 PUF domain R6-CFN (Homo sapiens, UniProt Q14671 828-1176, N1043C;Y1044F;Q1047N)
# T2 sequence: T1 sequence with W217F, C220N
# Summary of the method: as §1
sequence,measurement,setting,value
GGCUAGAACUAGUGGAUCCCCCGGCGCCCGGCGGCUCGAGCCCGGGUAAGUCUAAAUAGUCUGCAUGCCGCCGGGCGCCAUGCCUGCAGGUCGACUCUAGAAAACAUG,binding signal,PUM1 PUF domain R7-SRR,2.92 log2 enrichment (interaction score)
same,binding signal,PUM1 PUF domain R7-ERK,5.87 log2 enrichment (interaction score)
same,binding signal,PUM1 PUF domain R7-KHS,3.33 log2 enrichment (interaction score)
GGCUAGAACUAGUGGAUCCCCCGGCGCCCGGCGGCUCGAGCCCGGGUAAGUGUAAAUGGUCUGCAUGCCGCCGGGCGCCAUGCCUGCAGGUCGACUCUAGAAAACAUG,binding signal,PUM1 PUF domain R1-RCC,2.4 log2 enrichment (interaction score)
GGCUAGAACUAGUGGAUCCCCCGGCGCCCGGCGGCUCGAGCCCGGGUAAGUGUAAAUUGUCUGCAUGCCGCCGGGCGCCAUGCCUGCAGGUCGACUCUAGAAAACAUG,binding signal,PUM1 PUF domain R1-RCC,2.58 log2 enrichment (interaction score)
same,binding signal,PUM1 PUF domain R1-VRR,1.88 log2 enrichment (interaction score)
GGCUAGAACUAGUGGAUCCCCCGGCGCCCGGCGGCUCGAGCCCGGGUAAGGGUAAAUAGUCUGCAUGCCGCCGGGCGCCAUGCCUGCAGGUCGACUCUAGAAAACAUG,binding signal,PUM1 PUF domain R8-KFC,2.66 log2 enrichment (interaction score)
GGCUAGAACUAGUGGAUCCCCCGGCGCCCGGCGGCUCGAGCCCGGGUAAGUGUAAAUAGUCUGCAUGCCGCCGGGCGCCAUGCCUGCAGGUCGACUCUAGAAAACAUG,binding signal,PUM1 PUF domain R8-KFC,2.49 log2 enrichment (interaction score)
same,binding signal,PUM1 PUF domain R4-NNL,3.79 log2 enrichment (interaction score)
same,binding signal,PUM1 PUF domain R6-CWC,3 log2 enrichment (interaction score)
same,binding signal,PUM1 PUF domain R8-CFR,4.47 log2 enrichment (interaction score)
GGCUAGAACUAGUGGAUCCCCCGGCGCCCGGCGGCUCGAGCCCGGGUAAGUAUAAAUAGUCUGCAUGCCGCCGGGCGCCAUGCCUGCAGGUCGACUCUAGAAAACAUG,binding signal,PUM1 PUF domain R7-KHS,2.08 log2 enrichment (interaction score)
GGCUAGAACUAGUGGAUCCCCCGGCGCCCGGCGGCUCGAGCCCGGGUAAGUUUAAAUAGUCUGCAUGCCGCCGGGCGCCAUGCCUGCAGGUCGACUCUAGAAAACAUG,binding signal,PUM1 PUF domain R7-SRR,2.68 log2 enrichment (interaction score)
GGCUAGAACUAGUGGAUCCCCCGGCGCCCGGCGGCUCGAGCCCGGGUAAGCGUAAAUAGUCUGCAUGCCGCCGGGCGCCAUGCCUGCAGGUCGACUCUAGAAAACAUG,binding signal,PUM1 PUF domain R8-KFC,6.35 log2 enrichment (interaction score)
same,binding signal,PUM1 PUF domain R8-CFR,4.3 log2 enrichment (interaction score)
GGCUAGAACUAGUGGAUCCCCCGGCGCCCGGCGGCUCGAGCCCGGGUAAGUGUAUAUAGUCUGCAUGCCGCCGGGCGCCAUGCCUGCAGGUCGACUCUAGAAAACAUG,binding signal,PUM1 PUF domain R4-NNL,3 log2 enrichment (interaction score)
GGCUAGAACUAGUGGAUCCCCCGGCGCCCGGCGGCUCGAGCCCGGGUAAGUGAAAAUAGUCUGCAUGCCGCCGGGCGCCAUGCCUGCAGGUCGACUCUAGAAAACAUG,binding signal,PUM1 PUF domain R6-CFN,5.35 log2 enrichment (interaction score)
GGCUAGAACUAGUGGAUCCCCCGGCGCCCGGCGGCUCGAGCCCGGGUAAGUGUAAAUCGUCUGCAUGCCGCCGGGCGCCAUGCCUGCAGGUCGACUCUAGAAAACAUG,binding signal,PUM1 PUF domain R1-VRR,2.85 log2 enrichment (interaction score)
